# Experimental data reported in PubChem BioAssay AID624141 (Broad Institute, 2012).
# Hit rate of the full screen: of about 17,000 compounds, about 260 (1.5%) were called active.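 The calls were made as follows: active = spot fluorescence over background with P-value below 7% in all four replicate spots, showing protein binding; inactive = the rest.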 Only a selection was taken, and actives are over-represented in it overall.
# Molecular target: Myc proto-oncogene protein (Homo sapiens) (UniProt P01106)
# Assay: binders of human c-Myc, primary screen, biochemical, small molecule microarray, anti-His fluorescence (AID 624141)
# Conditions: His-c-Myc binding
# Myc proto-oncogene protein (Homo sapiens), sequence (P01106 whole entry, looked up): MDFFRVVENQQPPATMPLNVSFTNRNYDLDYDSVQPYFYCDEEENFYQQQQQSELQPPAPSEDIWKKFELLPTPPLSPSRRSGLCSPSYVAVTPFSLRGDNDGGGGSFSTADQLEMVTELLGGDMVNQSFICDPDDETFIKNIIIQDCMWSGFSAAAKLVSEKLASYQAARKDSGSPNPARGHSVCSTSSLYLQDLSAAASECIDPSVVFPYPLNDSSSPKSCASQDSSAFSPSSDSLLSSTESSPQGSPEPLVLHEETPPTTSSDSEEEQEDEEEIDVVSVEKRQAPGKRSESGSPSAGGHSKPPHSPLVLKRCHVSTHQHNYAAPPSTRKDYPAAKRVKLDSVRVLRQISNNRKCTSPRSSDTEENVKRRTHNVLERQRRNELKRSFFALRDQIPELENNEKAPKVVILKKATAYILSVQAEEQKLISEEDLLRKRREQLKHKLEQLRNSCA
row,SMILES,outcome
1,C[C@@H]1CCCCO[C@@H](CN(C)Cc2ccc(C(=O)O)cc2)[C@H](C)CN([C@H](C)CO)C(=O)c2cc(NC(=O)Nc3ccc(F)cc3)ccc2O1,inactive
2,COc1ccc(S(=O)(=O)N(C)C[C@H]2Oc3c(NS(=O)(=O)c4cccs4)cccc3C(=O)N([C@H](C)CO)C[C@@H]2C)cc1,inactive
3,O=C(C1=C[C@H](c2coc3ccccc3c2=O)C[C@H](OCc2ccc(CO)cc2)O1)N1CCOCC1,inactive
4,c1ccc2[nH]c(NCCN3CCOCC3)nc2c1,inactive
5,C[C@H](CO)N1C[C@H](C)[C@H](CN(C)Cc2ccc(C(=O)O)cc2)Oc2c(NC(=O)C3CCOCC3)cccc2C1=O,inactive
6,Cc1ccc(C(=O)CSc2nsc3sc(C(=O)c4ccc(C)cc4)c(N)c23)cc1,inactive
7,Cc1noc(C)c1S(=O)(=O)Nc1ccc2c(c1)C(=O)N([C@H](C)CO)C[C@H](C)[C@@H](CN(C)C(=O)CCC(F)(F)F)OCCCC[C@H](C)O2,inactive
8,C[C@H]1CN([C@@H](C)CO)C(=O)c2cccc(NC(=O)c3cnccn3)c2O[C@H]1CN(C)S(=O)(=O)c1cn(C)cn1,inactive
9,C[C@@H]1CN([C@H](C)CO)C(=O)c2cccc(NS(=O)(=O)c3cccs3)c2O[C@@H]1CN(C)C(=O)Nc1cccc2ccccc12,inactive
10,C[C@H](CO)N1C[C@H](C)[C@H](CN(C)C(=O)Nc2ccc(C(F)(F)F)cc2)Oc2ccc(NS(=O)(=O)c3ccccc3)cc2CC1=O,inactive
11,COC(=O)COc1c(Sc2ccc([N+](=O)[O-])cc2)c(C)nn1-c1ccccc1,inactive
12,CCc1ccc2c(c1)c1nc3ccccc3nc1n2CC(=O)OC,active
13,O=C(NCCCn1ccnc1)c1cnn2c(C(F)(F)F)cc(-c3ccccc3)nc12,inactive
14,Cc1noc(C)c1S(=O)(=O)Nc1ccc2c(c1)C(=O)N([C@H](C)CO)C[C@@H](C)[C@@H](CN(C)Cc1ccccc1)OCCCC[C@@H](C)O2,inactive
15,C[C@@H]1CN([C@H](C)CO)C(=O)CCCn2nncc2CO[C@@H]1CN(C)Cc1ccc2c(c1)OCCN2C,inactive
16,COc1ccc(S(=O)(=O)N(C)C[C@@H]2Oc3ccc(NC(=O)CCC(F)(F)F)cc3C(=O)N([C@@H](C)CO)C[C@H]2C)cc1,inactive
17,C[C@@H]1CN([C@@H](C)CO)C(=O)c2cc(NC(=O)C3CC3)ccc2O[C@H]1CN(C)C,inactive
18,COc1ccc(NC(=O)N(C)C[C@@H]2Oc3ccc(NS(C)(=O)=O)cc3C(=O)N([C@@H](C)CO)C[C@@H]2C)cc1,inactive
19,O=C1O[C@H](c2ccccc2)[C@H](c2ccccc2)N2[C@H]1[C@@H](C(=O)N1CCN(c3ncccn3)CC1)[C@]1(C(=O)Nc3ccccc31)[C@H]2c1ccc(OCCO)cc1,inactive
20,CC(C)NC(=O)N(C)C[C@H]1OCCCC[C@H](C)Oc2ccc(NC(=O)Nc3ccc4c(c3)OCO4)cc2C(=O)N([C@H](C)CO)C[C@@H]1C,inactive
21,COc1ccc(S(=O)(=O)Nc2cccc3c2O[C@H](CN(C)Cc2ccc4c(c2)OCO4)[C@H](C)CN([C@@H](C)CO)C3=O)cc1,inactive
22,Cc1nc(SCC(=O)O)[nH]c(=O)c1Oc1ccccc1,inactive

row,SMILES,outcome
1,O=C(COc1ccc(C(=O)Nc2ccccc2Cl)cc1)Nc1ccc(Oc2ccccc2)cc1,inactive
2,C[C@H](CO)N1C[C@H](C)[C@@H](CN(C)C(=O)Nc2cccc3ccccc23)OCCCC[C@H](C)Oc2ccc(N(C)C)cc2C1=O,active
3,COCCOC(=O)N1C(=O)[C@@]2(c3cc(C#CCNC(N)=O)ccc31)[C@H](C(=O)N1CCN(c3ncccn3)CC1)[C@H]1C(=O)O[C@H](c3ccccc3)[C@H](c3ccccc3)N1[C@@H]2c1ccccc1OCCO,inactive
4,C[C@H](CO)N1C[C@H](C)[C@@H](CN(C)C)Oc2c(NC(=O)Nc3ccc(F)cc3)cccc2C1=O,inactive
5,Cc1ccc(-n2c(SCC(=O)Nc3ccccc3F)nnc2-c2ccccc2)cc1C,inactive
6,C[C@@H]1CN([C@H](C)CO)C(=O)CCCn2cc(nn2)CO[C@@H]1CN(C)C(=O)Nc1ccc(-c2cccs2)cc1,inactive
7,COc1ccc(NC(=O)N(C)C[C@@H]2OCCCC[C@H](C)Oc3ccc(NC(=O)c4ccccc4)cc3C(=O)N([C@H](C)CO)C[C@H]2C)cc1,inactive
8,C[C@@H]1CCCCO[C@H](CN(C)C(=O)Nc2ccc3c(c2)OCO3)[C@H](C)CN([C@H](C)CO)C(=O)c2cc(NS(C)(=O)=O)ccc2O1,inactive
9,C[C@@H]1CN([C@@H](C)CO)C(=O)c2cc(NC(=O)Nc3cccc4ccccc34)ccc2O[C@@H]1CN(C)Cc1ccc(-c2ccccc2)cc1,inactive
10,C=C(C(=O)O)C1CCC(CCC)OC1=O (configuration not stated),inactive
11,COc1ccccc1NC(=O)CNC(=O)c1ccc(C)cc1,inactive
12,C[C@H]1CN([C@@H](C)CO)C(=O)c2cccc(NC(=O)Nc3ccc(C(F)(F)F)cc3)c2O[C@H]1CN(C)C(=O)NC1CCCCC1,active
13,C[C@@H]1CN([C@@H](C)CO)C(=O)c2cc(NC(=O)CCCN(C)C)ccc2O[C@@H](C)CCCCO[C@H]1CN(C)Cc1ccc2c(c1)OCO2,inactive
14,O=C(C1=C[C@H](c2csc3ccccc23)C[C@H](OCc2ccc(CO)cc2)O1)N1CCCCC1,active
15,O=C1O[C@@H](c2ccccc2)[C@@H](c2ccccc2)N2[C@@H](c3ccccc3OCCO)[C@]3(C(=O)Nc4ccccc43)[C@@H](C(=O)N3CCCCCCC3)[C@H]12,active
16,CC(C)NC(=O)Nc1ccc2c(c1)C(=O)N([C@H](C)CO)C[C@@H](C)[C@@H](CN(C)C(=O)c1ccncc1)OCCCC[C@H](C)O2,inactive
17,CCn1c(SCC(=O)Nc2sc3c(c2C#N)CCCC3)nnc1-c1ccccc1O,inactive
18,C[C@@H]1CCCCO[C@H](CN(C)C(=O)CCC(F)(F)F)[C@H](C)CN([C@H](C)CO)C(=O)c2cc(NS(C)(=O)=O)ccc2O1,inactive
19,C[C@@H]1CCCCO[C@@H](CN(C)Cc2ccc(C(=O)O)cc2)[C@H](C)CN([C@@H](C)CO)C(=O)c2cc(NC(=O)C3CCCCC3)ccc2O1,inactive
20,COc1ccc2ccccc2c1CNCc1ccccn1,active
21,Cc1noc(C)c1S(=O)(=O)Nc1ccc2c(c1)C(=O)N([C@@H](C)CO)C[C@@H](C)[C@H](CN(C)C(=O)NC(C)C)OCCCC[C@@H](C)O2,active
